The values below come from the supplement of paper PMC10849652.

The full data set covers some 8,800 targets. This sample favours those with a hit. About 0.5% of all pairs of compound and target were hits. Unmarked numbers belong to inactive results.

Chain of UniProt P01116 (P01116 whole entry, looked up): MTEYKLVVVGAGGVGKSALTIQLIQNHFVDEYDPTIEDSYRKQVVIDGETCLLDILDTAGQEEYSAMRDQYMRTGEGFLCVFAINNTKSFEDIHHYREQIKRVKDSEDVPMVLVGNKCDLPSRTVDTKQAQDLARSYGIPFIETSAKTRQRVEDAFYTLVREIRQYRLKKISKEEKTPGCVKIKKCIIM
Chain of UniProt Q08380 (Q08380 whole entry, looked up): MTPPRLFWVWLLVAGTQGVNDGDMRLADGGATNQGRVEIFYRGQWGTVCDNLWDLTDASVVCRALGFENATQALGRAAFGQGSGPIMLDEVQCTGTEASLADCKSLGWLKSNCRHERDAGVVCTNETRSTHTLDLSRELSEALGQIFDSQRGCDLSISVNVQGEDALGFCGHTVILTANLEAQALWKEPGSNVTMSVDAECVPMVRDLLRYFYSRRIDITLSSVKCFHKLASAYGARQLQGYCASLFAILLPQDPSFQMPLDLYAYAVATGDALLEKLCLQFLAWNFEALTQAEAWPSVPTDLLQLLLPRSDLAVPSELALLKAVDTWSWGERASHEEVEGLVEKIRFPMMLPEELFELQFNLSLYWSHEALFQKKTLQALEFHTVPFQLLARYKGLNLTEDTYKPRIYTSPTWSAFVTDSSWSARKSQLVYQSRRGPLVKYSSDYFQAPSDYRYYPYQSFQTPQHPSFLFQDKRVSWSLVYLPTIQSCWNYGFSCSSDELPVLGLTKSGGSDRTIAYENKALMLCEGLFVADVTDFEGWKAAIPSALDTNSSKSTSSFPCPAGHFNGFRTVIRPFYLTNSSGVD
Chain of UniProt Q5T3J3 (Q5T3J3 whole entry, looked up): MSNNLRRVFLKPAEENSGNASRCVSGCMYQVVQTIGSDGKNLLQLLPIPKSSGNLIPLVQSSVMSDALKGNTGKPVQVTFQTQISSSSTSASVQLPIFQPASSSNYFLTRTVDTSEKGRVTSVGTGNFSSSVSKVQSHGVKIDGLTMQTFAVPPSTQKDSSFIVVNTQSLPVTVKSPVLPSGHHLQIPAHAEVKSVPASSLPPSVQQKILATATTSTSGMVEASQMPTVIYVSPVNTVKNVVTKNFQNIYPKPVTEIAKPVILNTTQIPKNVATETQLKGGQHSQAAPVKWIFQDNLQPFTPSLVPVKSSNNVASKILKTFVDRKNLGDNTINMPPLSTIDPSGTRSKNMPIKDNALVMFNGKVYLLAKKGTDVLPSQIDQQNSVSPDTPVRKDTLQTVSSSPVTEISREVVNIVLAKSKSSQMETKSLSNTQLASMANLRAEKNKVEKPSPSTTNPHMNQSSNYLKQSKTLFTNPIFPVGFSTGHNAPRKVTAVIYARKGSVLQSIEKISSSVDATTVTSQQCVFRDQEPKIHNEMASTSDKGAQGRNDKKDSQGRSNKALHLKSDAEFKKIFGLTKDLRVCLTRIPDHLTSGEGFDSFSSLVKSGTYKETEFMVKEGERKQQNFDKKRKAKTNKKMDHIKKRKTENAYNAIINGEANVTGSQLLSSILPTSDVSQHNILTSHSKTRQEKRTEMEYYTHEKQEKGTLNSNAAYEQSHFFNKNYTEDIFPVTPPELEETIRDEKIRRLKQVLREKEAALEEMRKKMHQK
Chain of UniProt Q9Y2E5 (Q9Y2E5 whole entry, looked up): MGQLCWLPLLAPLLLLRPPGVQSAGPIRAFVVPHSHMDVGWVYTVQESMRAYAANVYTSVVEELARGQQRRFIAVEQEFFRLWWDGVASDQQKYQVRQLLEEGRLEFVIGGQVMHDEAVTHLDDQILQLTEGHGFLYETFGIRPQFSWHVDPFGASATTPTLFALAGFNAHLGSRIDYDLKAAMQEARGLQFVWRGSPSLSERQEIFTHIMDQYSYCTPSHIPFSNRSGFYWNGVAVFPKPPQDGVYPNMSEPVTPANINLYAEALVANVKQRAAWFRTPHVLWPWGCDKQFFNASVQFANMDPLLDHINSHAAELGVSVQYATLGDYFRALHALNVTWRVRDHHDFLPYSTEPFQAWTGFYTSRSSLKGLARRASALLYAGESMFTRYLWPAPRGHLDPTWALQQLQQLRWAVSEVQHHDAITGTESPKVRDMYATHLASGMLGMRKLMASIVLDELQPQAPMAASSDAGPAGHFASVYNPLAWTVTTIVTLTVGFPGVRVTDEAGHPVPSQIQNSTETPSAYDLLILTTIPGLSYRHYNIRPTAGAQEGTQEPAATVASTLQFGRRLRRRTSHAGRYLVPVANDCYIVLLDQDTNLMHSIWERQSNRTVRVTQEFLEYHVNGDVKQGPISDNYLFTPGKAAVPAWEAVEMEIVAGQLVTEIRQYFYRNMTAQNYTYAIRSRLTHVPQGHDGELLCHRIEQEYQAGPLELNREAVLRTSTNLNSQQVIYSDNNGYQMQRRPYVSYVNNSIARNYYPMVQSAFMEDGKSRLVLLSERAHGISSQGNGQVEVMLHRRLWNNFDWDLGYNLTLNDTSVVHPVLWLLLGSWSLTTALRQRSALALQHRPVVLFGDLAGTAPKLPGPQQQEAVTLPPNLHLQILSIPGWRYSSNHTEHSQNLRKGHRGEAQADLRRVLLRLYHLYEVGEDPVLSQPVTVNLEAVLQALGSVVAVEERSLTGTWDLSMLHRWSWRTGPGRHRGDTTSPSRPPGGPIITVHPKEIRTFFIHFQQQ
Chain of UniProt Q13164 (Q13164 whole entry, looked up): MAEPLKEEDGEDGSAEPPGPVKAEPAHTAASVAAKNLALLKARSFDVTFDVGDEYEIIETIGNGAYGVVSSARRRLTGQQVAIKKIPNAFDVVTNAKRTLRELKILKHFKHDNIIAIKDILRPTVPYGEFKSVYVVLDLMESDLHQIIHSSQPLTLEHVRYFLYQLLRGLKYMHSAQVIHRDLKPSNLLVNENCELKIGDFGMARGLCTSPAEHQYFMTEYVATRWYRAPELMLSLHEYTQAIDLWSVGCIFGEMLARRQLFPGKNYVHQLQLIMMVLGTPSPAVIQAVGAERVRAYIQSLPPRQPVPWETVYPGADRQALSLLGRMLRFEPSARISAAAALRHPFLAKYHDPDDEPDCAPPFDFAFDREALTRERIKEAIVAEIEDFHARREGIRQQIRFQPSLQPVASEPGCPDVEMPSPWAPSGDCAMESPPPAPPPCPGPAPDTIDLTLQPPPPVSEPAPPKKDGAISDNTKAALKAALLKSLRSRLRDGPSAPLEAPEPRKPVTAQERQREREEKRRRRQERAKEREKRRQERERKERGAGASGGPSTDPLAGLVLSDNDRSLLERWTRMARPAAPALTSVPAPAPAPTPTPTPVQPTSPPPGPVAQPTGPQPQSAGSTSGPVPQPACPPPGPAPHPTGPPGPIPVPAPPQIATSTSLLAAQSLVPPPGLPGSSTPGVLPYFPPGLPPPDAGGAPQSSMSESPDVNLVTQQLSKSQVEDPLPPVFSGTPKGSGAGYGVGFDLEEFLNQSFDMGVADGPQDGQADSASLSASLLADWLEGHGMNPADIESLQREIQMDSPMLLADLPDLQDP
Chain of UniProt Q8WXB1 (Q8WXB1 whole entry, looked up): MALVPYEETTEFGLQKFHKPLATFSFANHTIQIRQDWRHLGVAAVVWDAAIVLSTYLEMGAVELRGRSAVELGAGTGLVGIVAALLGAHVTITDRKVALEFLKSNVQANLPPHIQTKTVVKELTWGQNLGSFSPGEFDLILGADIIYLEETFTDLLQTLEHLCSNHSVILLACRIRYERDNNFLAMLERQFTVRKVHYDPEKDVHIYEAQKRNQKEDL
Chain of UniProt P07948 (P07948 whole entry, looked up): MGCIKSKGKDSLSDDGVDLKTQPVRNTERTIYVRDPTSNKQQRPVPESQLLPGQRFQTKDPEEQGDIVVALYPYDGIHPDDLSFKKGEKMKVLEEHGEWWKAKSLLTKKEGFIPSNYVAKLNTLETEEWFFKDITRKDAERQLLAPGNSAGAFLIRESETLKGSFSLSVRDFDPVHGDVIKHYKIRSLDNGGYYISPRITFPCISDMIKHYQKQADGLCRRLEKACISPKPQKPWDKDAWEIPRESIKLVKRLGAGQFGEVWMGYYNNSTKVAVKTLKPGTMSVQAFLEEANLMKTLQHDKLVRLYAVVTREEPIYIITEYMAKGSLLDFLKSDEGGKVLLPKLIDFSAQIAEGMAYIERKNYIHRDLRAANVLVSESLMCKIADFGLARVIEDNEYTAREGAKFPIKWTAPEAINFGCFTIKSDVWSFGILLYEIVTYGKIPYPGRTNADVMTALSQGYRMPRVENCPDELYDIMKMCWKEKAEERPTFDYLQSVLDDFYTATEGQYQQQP
Chain of UniProt Q9NWR8 (Q9NWR8 whole entry, looked up): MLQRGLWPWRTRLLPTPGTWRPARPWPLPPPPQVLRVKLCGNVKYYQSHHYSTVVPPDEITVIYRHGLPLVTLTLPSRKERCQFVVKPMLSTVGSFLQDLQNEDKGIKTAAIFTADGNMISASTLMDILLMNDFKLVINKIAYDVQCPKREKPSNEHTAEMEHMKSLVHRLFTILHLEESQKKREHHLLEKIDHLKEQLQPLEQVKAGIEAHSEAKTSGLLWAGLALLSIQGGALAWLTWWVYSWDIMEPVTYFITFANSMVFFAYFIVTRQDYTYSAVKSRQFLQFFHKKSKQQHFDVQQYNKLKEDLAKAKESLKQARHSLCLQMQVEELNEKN
Chain of UniProt Q9H204 (Q9H204 whole entry, looked up): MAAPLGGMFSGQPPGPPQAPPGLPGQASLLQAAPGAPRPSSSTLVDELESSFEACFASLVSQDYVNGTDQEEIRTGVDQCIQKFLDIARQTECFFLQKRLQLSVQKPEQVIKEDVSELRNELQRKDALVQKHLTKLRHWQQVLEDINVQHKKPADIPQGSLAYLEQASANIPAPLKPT
Chain of UniProt O15243 (O15243 whole entry, looked up): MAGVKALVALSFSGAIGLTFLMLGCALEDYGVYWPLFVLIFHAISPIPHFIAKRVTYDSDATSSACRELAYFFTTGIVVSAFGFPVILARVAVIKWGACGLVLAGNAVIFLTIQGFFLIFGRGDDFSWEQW

Compound in the test: C1=CC(=CC=C1C2=NC3=C(N2)C=C(C=C3)C(=O)N)OC4=CC=C(C=C4)Cl
Briefly: log2 fold change, soluble protein after heating vs DMSO (PISA); higher = thermal stabilisation; K562 lysate, 10 uM; active = over 0.2 and 3.5 SD of the protein, either way, in both replicates (recomputed). The gist of the method: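 Following dounce homogenisation of K562 pellets in PBS pH 7.4 with 1 mM MgCl2, crude extract at 1 mg/mL protein was incubated for 30 min with 10 μM compound. Aliquots were then heated for 3 min over 48°C-58°C and pooled, NP-40 was added to 0.5% at 4°C, and soluble protein was recovered as the supernatant at 21,000xg for 90 min. Channel-sum-equalised TMTpro 16plex LC-MS/MS quantified this protein. Each value, from duplicates, is a log-two fold change in thermal stability relative to solvent controls.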
For the target MPDZ (UniProt O75970), the log2 fold change is -0.095.

Regarding KIF3C (UniProt O14782), the log2 fold change was -0.082.

In the case of MRPL22 (UniProt Q9NWU5), the log2 fold change is -0.074.

Turning to LRIF1 (UniProt Q5T3J3), the log2 fold change is 0.046.

In the case of MCUB (UniProt Q9NWR8), the log2 fold change was -0.069.

With MEGF8 (UniProt Q7Z7M0), the log2 fold change is 0.016.

As to MAN2B2 (UniProt Q9Y2E5), the log2 fold change was -0.019.

For MRPL27 (UniProt Q9P0M9), the log2 fold change is 0.068.

Regarding LGALS3BP (UniProt Q08380), the log2 fold change is 0.064.

With KRAS (UniProt P01116), the log2 fold change is 0.069.

With MDM1 (UniProt Q8TC05), the log2 fold change is -0.036.

Turning to LEPROT (UniProt O15243), the log2 fold change was -0.116.

On to LYN isoform 2 (UniProt P07948), for which the log2 fold change was -0.093.

Regarding MED28 (UniProt Q9H204), the log2 fold change is 0.039.

As for MRPL30 isoform 2 (UniProt Q8TCC3), the log2 fold change is -0.01.

On to KRAS isoform 2 (UniProt P01116), for which the log2 fold change was 0.087.

METTL21A (UniProt Q8WXB1): the log2 fold change was -0.011.

For MAPK7 (UniProt Q13164), the log2 fold change is 0.012.

In the case of MED25 isoform 3 (UniProt Q71SY5), the log2 fold change is 0.01.

As to MAP4K4 isoform 6 (UniProt O95819), the log2 fold change was 0.156.

With KIFC3 isoform 6 (UniProt Q9BVG8), the log2 fold change was 0.14.

For the target MME (UniProt P08473), the log2 fold change was 0.052.
